Test results as given in PubChem BioAssay.
A number with no mark means an inactive call. How the calls were made is not given here.

Biological target: Pantothenate synthetase (Mycobacterium tuberculosis (strain ATCC 25618 / H37Rv)) (UniProt P9WIL5)
Assay: Recombinant Mtb pantothenate synthetase (PanC) inhibitors, coupled enzyme, confirmatory (AID 375);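 further: 0% = full reaction with vehicle and 100% = no enzyme background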
Settings: coupled enzyme assay; at 10 µM, active compounds read high

Pantothenate synthetase (Mycobacterium tuberculosis (strain ATCC 25618 / H37Rv)), sequence (P9WIL5 whole entry, looked up): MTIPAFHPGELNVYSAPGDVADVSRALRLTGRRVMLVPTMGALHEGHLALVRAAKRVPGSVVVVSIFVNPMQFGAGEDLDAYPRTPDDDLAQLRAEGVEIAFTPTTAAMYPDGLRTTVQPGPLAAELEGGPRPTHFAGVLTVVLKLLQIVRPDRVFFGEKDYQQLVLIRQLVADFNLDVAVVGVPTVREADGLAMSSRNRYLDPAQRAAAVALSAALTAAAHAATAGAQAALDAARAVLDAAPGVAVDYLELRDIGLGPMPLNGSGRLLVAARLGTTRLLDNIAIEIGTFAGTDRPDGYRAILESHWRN

Structure (SMILES) | inhibition
COc1ccc(-c2c(=O)n(OCc3ccccn3)c3ccccc3[n+]2[O-])cc1OC | 3%
Cc1nc2ccccc2c2oc(C(=O)N3CCN(C(=O)c4ccco4)CC3)cc12 | 0%
CCOc1ccc(C(c2nnnn2Cc2ccccc2)N2CCN(C(=O)c3ccco3)CC2)cc1 (stereo unspecified) | 2%
COc1ccc(CN2CC(C(=O)NCc3ccccn3)CC2=O)cc1 (stereo unspecified) | 5%
NC1=NC(c2ccc(Br)cc2)n2c(nc3ccccc32)N1 (stereo unspecified) | 0%
CCn1c(SCC(=O)Nc2ccc3c(c2)OCO3)nc2c(c1=O)SC(C)C2 (stereo unspecified) | 0%
Cc1[nH]c2ccc(F)cc2c(=O)c1SC(F)(F)C(F)C(F)(F)F (stereo unspecified) | 1%
Cc1ccc(-n2c(=O)[nH]c3c(C(N)=O)nc(CC(C)C)nc32)cc1 | 0%
CCN(CC(=O)Nc1ccc2c(c1)OCCO2)Cc1cc(=O)oc2cc(C)c(C)cc12 | 0%
CCOC(=O)N1CCN(C(=O)CN(C2CCCCC2)S(=O)(=O)c2ccc(F)cc2)CC1 | 0%
O=C(NC1CCCC1)c1ccc2nc[nH]c2c1 | 0%
CCOC(=O)c1cn(CC)c2cc(N3CCOCC3)c(F)cc2c1=O | 0%
Cc1c(C(=O)N2CCCC2)sc(NC(=O)c2cccs2)c1C#N | 0%
CN1C(=O)CSc2ccc(NC(=O)N3CCN(c4ccccn4)CC3)cc21 | 8%
CC1(C)CNC(=O)CC(C)(C)N1O | 0%
Cc1ccc(/C(O)=C2\C(=O)C(=O)N(CCCN(C)C)C2c2ccccn2)cc1 (stereo unspecified) | 1%
